Assay results published in PubChem BioAssay AID1159580 (chemical genetic matrix, 2015).
Out of some 5,500 compounds screened, about 2,000 (36%) were called active. Roughly 18% stayed inconclusive and do not appear here. Rule as the data show it: active = normalized growth mostly below about 0.91 (no sharp cut-off); inconclusive = no clear call, values can overlap the other calls; inactive = mostly above about 0.92. Some of the results follow.

Assay: chemical genetic growth profiling, strain panel (AID 1159580);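 also: tested at 20 µM; growth read once vehicle control cultures reached saturation at 30 °C; 1 = growth at the plate median or of vehicle wells; lower values mean less growth of the strain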
Conditions: growth OD

Measured: normalized growth

COc1ccc(C(c2ccc(OC)cc2)C(Cl)(Cl)Cl)cc1
active: S. cerevisiae deletion strains, locus YLR262C, strain YPT6 (second series), stronger effect = lower value 0.856
inactive: S. cerevisiae deletion strains, locus YJR043C, strain POL32, stronger effect = lower value 0.987 | S. cerevisiae deletion strains, locus YJR075W, strain HOC1, stronger effect = lower value 1.01 | S. cerevisiae deletion strains, locus YKL009W, strain mrt4, stronger effect = lower value 0.949 | S. cerevisiae deletion strains, locus YKL068W, stronger effect = lower value 0.995 | S. cerevisiae deletion strains, locus YKL085W, strain MDH1 (second series), stronger effect = lower value 0.999 | S. cerevisiae deletion strains, locus YKL085W, strain MDH1, stronger effect = lower value 0.999 | S. cerevisiae deletion strains, locus YKL160W, strain elf1, stronger effect = lower value 1 | S. cerevisiae deletion strains, locus YKL190W, strain CNB1, stronger effect = lower value 1.01 | S. cerevisiae deletion strains, locus YKR001C, strain vps1, stronger effect = lower value 0.966 | S. cerevisiae deletion strains, locus YKR026C, strain gcn3, stronger effect = lower value 1.01 | S. cerevisiae deletion strains, locus YKR091W, strain srl3, stronger effect = lower value 1.02 | S. cerevisiae deletion strains, locus YLL001W, strain dnm1, stronger effect = lower value 1.01 | S. cerevisiae deletion strains, locus YLL026W, stronger effect = lower value 1.02 | S. cerevisiae deletion strains, locus YLL041C, strain sdh2, stronger effect = lower value 1.02 | S. cerevisiae deletion strains, locus YLR027C, strain aat2, stronger effect = lower value 1.02 | S. cerevisiae deletion strains, locus YLR039C, strain RIC1, stronger effect = lower value 1.01 | S. cerevisiae deletion strains, locus YLR058C, strain SHM2, stronger effect = lower value 0.994 | S. cerevisiae deletion strains, locus YLR102C, strain apc9, stronger effect = lower value 0.99 | S. cerevisiae deletion strains, locus YLR221C, strain rsa3, stronger effect = lower value 0.981 | S. cerevisiae deletion strains, locus YLR258W, strain gsy2, stronger effect = lower value 1.01 | S. cerevisiae deletion strains, locus YLR262C, strain YPT6, stronger effect = lower value 1.03 | S. cerevisiae deletion strains, locus YLR268W, strain sec22, stronger effect = lower value 0.997 | S. cerevisiae deletion strains, locus YLR320W, strain mms22, stronger effect = lower value 0.963 | S. cerevisiae deletion strains, locus YLR330W, strain CHS5, stronger effect = lower value 0.998 | S. cerevisiae deletion strains, locus YLR342W, strain FKS1 (second series), stronger effect = lower value 0.975 | S. cerevisiae deletion strains, locus YLR342W, strain FKS1, stronger effect = lower value 1.01 | S. cerevisiae deletion strains, locus YLR357W, strain rsc2, stronger effect = lower value 1.03 | S. cerevisiae deletion strains, locus YLR370C, strain arc18, stronger effect = lower value 1.01 | S. cerevisiae deletion strains, locus YLR371W, strain rom2, stronger effect = lower value 0.972 | S. cerevisiae deletion strains, locus YLR384C, strain iki3, stronger effect = lower value 0.996 | S. cerevisiae deletion strains, locus YLR418C, strain cdc73, stronger effect = lower value 0.993 | S. cerevisiae deletion strains, locus YML016C, strain PPZ1, stronger effect = lower value 0.993 | S. cerevisiae deletion strains, locus YML032C, strain rad52, stronger effect = lower value 0.975 | S. cerevisiae deletion strains, locus YML120C, strain ndi1, stronger effect = lower value 1.02 | S. cerevisiae deletion strains, locus YML124C, strain tub3, stronger effect = lower value 0.983 | S. cerevisiae deletion strains, locus YMR058W, strain fet3, stronger effect = lower value 1.01 | S. cerevisiae deletion strains, locus YMR078C, strain ctf18, stronger effect = lower value 0.988 | S. cerevisiae deletion strains, locus YMR125W, strain sto1, stronger effect = lower value 1 | S. cerevisiae deletion strains, locus YMR129W, stronger effect = lower value 1.01 | S. cerevisiae deletion strains, locus YMR205C, strain PFK2, stronger effect = lower value 0.985 | S. cerevisiae deletion strains, locus YMR223W, strain ubp8, stronger effect = lower value 0.966 | S. cerevisiae deletion strains, locus YMR231W, strain pep5, stronger effect = lower value 1 | S. cerevisiae deletion strains, locus YMR263W, strain SAP30, stronger effect = lower value 1.01 | S. cerevisiae deletion strains, locus YMR307W, strain GAS1, stronger effect = lower value 0.892 | S. cerevisiae deletion strains, locus YNL067W, strain RPL9B, stronger effect = lower value 0.999 | S. cerevisiae deletion strains, locus YNL071W, strain lat1, stronger effect = lower value 0.999 | S. cerevisiae deletion strains, locus YNL128W, strain TEP1, stronger effect = lower value 0.992 | S. cerevisiae deletion strains, locus YNL153C, strain GIM3, stronger effect = lower value 0.998 | S. cerevisiae deletion strains, locus YNL209W, strain ssb2, stronger effect = lower value 1 | S. cerevisiae deletion strains, locus YNL233W, strain BNI4, stronger effect = lower value 1 | S. cerevisiae deletion strains, locus YNL248C, strain rpa49, stronger effect = lower value 1.01 | S. cerevisiae deletion strains, locus YNL250W, strain rad50, stronger effect = lower value 0.992 | S. cerevisiae deletion strains, locus YNL271C, strain bni1, stronger effect = lower value 0.988 | S. cerevisiae deletion strains, locus YNL298W, strain CLA4, stronger effect = lower value 0.977 | S. cerevisiae deletion strains, locus YNL307C, strain MCK1, stronger effect = lower value 0.964 | S. cerevisiae deletion strains, locus YNL322C, strain KRE1 (second series), stronger effect = lower value 0.985 | S. cerevisiae deletion strains, locus YNL322C, strain KRE1, stronger effect = lower value 1.01 | S. cerevisiae deletion strains, locus YNR049C, strain mso1, stronger effect = lower value 1.01 | S. cerevisiae deletion strains, locus YNR052C, strain pop2, stronger effect = lower value 0.96 | S. cerevisiae deletion strains, locus YOL006C, strain TOP1, stronger effect = lower value 1.02 | S. cerevisiae deletion strains, locus YOL012C, strain htz1 0.957 | S. cerevisiae deletion strains, locus YOL147C, strain pex11, stronger effect = lower value 0.985 | S. cerevisiae deletion strains, locus YOR001W, strain rrp6, stronger effect = lower value 0.987 | S. cerevisiae deletion strains, locus YOR061W, strain CKA2, stronger effect = lower value 1.01 | S. cerevisiae deletion strains, locus YOR069W, strain VPS5, stronger effect = lower value 0.992 | S. cerevisiae deletion strains, locus YOR070C, strain gyp1, stronger effect = lower value 1.02 | S. cerevisiae deletion strains, locus YOR080W, strain dia2, stronger effect = lower value 1.01 | S. cerevisiae deletion strains, locus YOR083W, strain WHI5, stronger effect = lower value 1 | S. cerevisiae deletion strains, locus YOR106W, strain vam3, stronger effect = lower value 0.967 | S. cerevisiae deletion strains, locus YOR136W, strain idh2, stronger effect = lower value 0.972 | S. cerevisiae deletion strains, locus YOR144C, strain elg1, stronger effect = lower value 0.982 | S. cerevisiae deletion strains, locus YOR184W, strain ser1, stronger effect = lower value 0.962 | S. cerevisiae deletion strains, locus YOR265W, strain rbl2, stronger effect = lower value 1.01 | S. cerevisiae deletion strains, locus YOR270C, strain vph1, stronger effect = lower value 0.982 | S. cerevisiae deletion strains, locus YOR290C, strain snf2, stronger effect = lower value 0.984 | S. cerevisiae deletion strains, locus YOR316C, strain cot1, stronger effect = lower value 0.995 | S. cerevisiae deletion strains, locus YPL051W, strain arl3, stronger effect = lower value 0.978 | S. cerevisiae deletion strains, locus YPL055C, strain LGE1, stronger effect = lower value 0.996 | S. cerevisiae deletion strains, locus YPL078C, strain atp4, stronger effect = lower value 1.02 | S. cerevisiae deletion strains, locus YPL106C, strain sse1, stronger effect = lower value 1.06 | S. cerevisiae deletion strains, locus YPL240C, strain hsp82, stronger effect = lower value 1.01 | S. cerevisiae deletion strains, locus YPL241C, strain CIN2, stronger effect = lower value 1 | S. cerevisiae deletion strains, locus YPR119W, strain clb2, stronger effect = lower value 0.998 | S. cerevisiae deletion strains, locus YPR141C, strain kar3, stronger effect = lower value 0.994 | S. cerevisiae deletion strains, locus YPR163C, strain tif3, stronger effect = lower value 0.97 | S. cerevisiae deletion strains, locus YPR167C, strain met16, stronger effect = lower value 0.991 | S. cerevisiae deletion strains, strain wtn01, stronger effect = lower value 1 | S. cerevisiae strains, strain wild type, stronger effect = lower value 1
